In paper PMC13494018:
Unmarked numbers belong to inactive results. How the calls were made is not given here.

B1: design_391_ca6baf5d-2451-47ba-bffc-fc886679966a_1760_dldesign_0_cycle1_af2pred (protein)
chain: KEETQRVMVEATRVINRVAALVIAHPELTEAAALIQQALALLEQAKELLEAGEEEKALELAKQALELAKKALEIAESAL
B2: design_391_ca6baf5d-2451-47ba-bffc-fc886679966a_1764_dldesign_0_cycle1_af2pred (protein)
chain: DPLEEALKEFEEALKLARELAEAVAALNPEEGERAREAIKEAEKRAKEALKLSPEEAAKAIREIRNELMRRVMREGARALAAA
B3: design_391_ca6baf5d-2451-47ba-bffc-fc886679966a_1789_dldesign_0_cycle1_af2pred (protein)
chain: DALAQAIAQIKEMGDIALALAQDALANPAIAAGAIRAAQSLVKHMLALGKAAGPEAAAVAEKEAAKVNAAIAQAKAA
B4: design_391_ca6baf5d-2451-47ba-bffc-fc886679966a_1909_dldesign_0_cycle1_af2pred (protein)
chain: VGLAKAAELAVESAKQAVEQAEALAKAGKDPKQALALTDQAKLAADTAKAIAKQVEKEDPEKGKKLKEEAEKVKKKAEEVEKKIK
B5: design_391_ca6baf5d-2451-47ba-bffc-fc886679966a_1932_dldesign_0_cycle1_af2pred (protein)
chain: AQANAELTLRTLEAAGRAALALARASDAETAARILDAFRKTSAVLIESGAAAGPEAAKKVKELADKYLAELEAIVAAKAAEAA
B6: design_391_ca6baf5d-2451-47ba-bffc-fc886679966a_2026_dldesign_0_cycle1_af2pred (protein)
chain: AAKEALEKAKEKAEEIKAIADDVAKKAAAGTITPEEVAAALAKAIELAKEASEYLKEVPEAEAEEIAREVNAAMAKLNKAAVKALA
B7: design_391_ca6baf5d-2451-47ba-bffc-fc886679966a_2108_dldesign_0_cycle1_af2pred (protein)
chain: TAAAALAAAKAALATAKAAGLPARYLEMAEAALAVATSAAASGDPAHQKAALAFSSAVLAAIEAEAAKRA
B8: design_391_ca6baf5d-2451-47ba-bffc-fc886679966a_2255_dldesign_0_cycle1_af2pred (protein)
chain: DPLLAAARAVAAAALAAVRDGAARGAEAAEQALTFALNLLAAQARRAERELAGDPALRARVLAILDAARAEVRALGEALIAAAR
B9: design_391_ca6baf5d-2451-47ba-bffc-fc886679966a_2271_dldesign_0_cycle1_af2pred (protein)
chain: AAAEKEKEAEAKELFEKARKLAAEAAKLAVKAVGLSEEAYQLANEALQYAIEALEIVSAGEDLEKAKELLEKAQEKLKKATELVKKL
B10: design_391_ca6baf5d-2451-47ba-bffc-fc886679966a_2338_dldesign_0_cycle1_af2pred (protein)
chain: AEAAKQAALNTAGILAATVGAEAAAAAGLEAITVYGASIGDVLKATTTIASATSPQARANATRAVALISRALIAS
B11: design_391_ca6baf5d-2451-47ba-bffc-fc886679966a_2349_dldesign_0_cycle1_af2pred (protein)
chain: NQAKLAEVFARAQEVIKRREEVRKRAEELSEEKREKVLKLLEESTKYLQEAFRAIAKGDAENAKKYVDKAEKLVEEAEKA
B12: design_391_ca6baf5d-2451-47ba-bffc-fc886679966a_2389_dldesign_0_cycle1_af2pred (protein)
chain: GKEEEAKEAVERARELAKKMIEEAEKAAKEDLGKAIEVLKKGNEELLELAEEAEELDPEAGEEIRELATQAISEAVKKMVAIQLAK
B13: design_391_ca6baf5d-2451-47ba-bffc-fc886679966a_2408_dldesign_0_cycle1_af2pred (protein)
chain: SAAAVAAALAAAEASVKTAERFAEEAEKAVDDPERATRLGESARQNIEVALALADDAAATDPAAAPKAAEIKKRAEEVRKRIEEVLKK
B14: design_486_d4f32670-1303-4d79-8413-1b14cb3eff50_4_dldesign_0_cycle1_af2pred (protein)
chain: REEKVEEARRLAQRALNAASKAVVGITSGSLSPEEIQALIDEATEALERAKELAPYATPAVREAIELAEALLQQAKEL
B15: design_486_d4f32670-1303-4d79-8413-1b14cb3eff50_30_dldesign_0_cycle1_af2pred (protein)
chain: AAAARAKAGVYTGEGFEKVREGERLRREGDPRAVEEYEEAAKLFEKAAEYYAQVNPGAAAGVAAMAKQVRERAEEYREEL
B16: design_486_d4f32670-1303-4d79-8413-1b14cb3eff50_34_dldesign_0_cycle1_af2pred (protein)
chain: AAEKAIKVLEEAKKEAAKDPGDGKAAIEAIEKAIEAVKANPNNAGIGQAMVILAEAAAKASPKTRAVLSKAIAELSQVAI
B17: design_486_d4f32670-1303-4d79-8413-1b14cb3eff50_66_dldesign_0_cycle1_af2pred (protein)
chain: AEAEAAAEAAAAAARAAAAAGDFATAVAITTTFAAANPALAWRVANAALAAFSQAARDPATAAAANAAMAAVVDTLRALSS
B18: design_486_d4f32670-1303-4d79-8413-1b14cb3eff50_103_dldesign_0_cycle1_af2pred (protein)
chain: AEAEEFAEKAKEKAKEAVKVYAKDPEAGAAKLNALQAEAARKAIADPRYNPALAAVVEEALKANEVAKAA
B19: design_486_d4f32670-1303-4d79-8413-1b14cb3eff50_135_dldesign_0_cycle1_af2pred (protein)
chain: EREEEVERRREEVVRAAELVAAIARAVGDEETARLAEEAKRLAEEGGEEGVERARELVREAMVRIAKRLAEKS

Molecular target: CD276, Q5ZPR3
Sequence (Q5ZPR3 whole entry): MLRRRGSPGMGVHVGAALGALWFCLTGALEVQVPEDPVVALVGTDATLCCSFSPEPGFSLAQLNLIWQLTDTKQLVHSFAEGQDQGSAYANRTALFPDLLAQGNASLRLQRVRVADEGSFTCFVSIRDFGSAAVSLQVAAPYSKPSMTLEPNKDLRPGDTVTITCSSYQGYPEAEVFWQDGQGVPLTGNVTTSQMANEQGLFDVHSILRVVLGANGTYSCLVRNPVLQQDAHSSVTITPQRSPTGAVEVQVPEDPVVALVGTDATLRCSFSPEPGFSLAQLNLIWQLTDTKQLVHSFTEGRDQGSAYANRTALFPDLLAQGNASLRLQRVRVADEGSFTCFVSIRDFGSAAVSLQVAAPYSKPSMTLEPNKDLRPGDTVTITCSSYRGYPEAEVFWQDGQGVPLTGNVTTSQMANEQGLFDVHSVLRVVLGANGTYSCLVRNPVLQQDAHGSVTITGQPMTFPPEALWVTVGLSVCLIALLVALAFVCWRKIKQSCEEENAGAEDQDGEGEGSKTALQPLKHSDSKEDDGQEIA

| Binder | binding in a display sort |
| --- | --- |
| B1 | not found |
| B2 | not found |
| B3 | not found |
| B4 | not found |
| B5 | not found |
| B6 | not found |
| B7 | not found |
| B8 | not found |
| B9 | not found |
| B10 | not found |
| B11 | not found |
| B12 | not found |
| B13 | not found |
| B14 | not found |
| B15 | not found |
| B16 | not found |
| B17 | not found |
| B18 | not found |
| B19 | not found |
